Source: PubChem BioAssay
Most compounds without a hit are left out; they make up all but 0.43% or so of the library.
GAA glycogen mod – GAA glycogen-cleavage inhibition or activation. recombinant GAA, glycogen substrate, Amplex Red glucose oxidase fluorescence. AID 2100. 0.38% of 300,000 active. Potency, µM (doses to about 76.4 µM), inactives show at the highest dose activity change, negative = inhibition, usual class: inhibitors;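 also: potency is read from the fitted curve at half-maximal effect; 0% = full enzyme reaction and -100% = no-enzyme basal signal; the screen sought inhibitors and activators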
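Recombinant human alpha-glucosidase (4 nM final) hydrolysed bovine liver glycogen (30 ug) for 40 min at 37 C in pH 5.0 citrate/phosphate with 0.01% Tween-20. Released glucose detected by glucose oxidase/Amplex Red, Ex 573/Em 610 nm. Compounds up to 77 uM; AC50 from Hill fits.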
GAA inhib – alpha-glucosidase (human) inhibition. AID 1466. Potency, µM (doses to about 76.9 µM), for the others: top-dose activity change, negative = inhibition, usual class: inhibitors. purified human GAA, 4-MU-alpha-glucoside fluorescence. 0.005% of 200,000 active;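 also: potency is read from the fitted curve at half-maximal effect; plate controls were uninhibited enzyme wells for no effect and no-enzyme background for full effect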
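AC50 values come from Hill fits of compound titrations (up to 77 uM) against 4 nM human enzyme. Substrate 4-methylumbelliferyl-alpha-D-pyranoside at 400 uM, pH 5.0 citrate buffer, 20 min room temperature; fluorescence Ex 365/Em 440 after alkaline stop.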
GLA inh pH 4.5 – alpha-galactosidase A (human) inhibition, pH 4.5; P06280; purified enzyme, 4-MU-alpha-Gal fluorescence, pH 4.5; activity change, negative = inhibition, % at 105 µM; 230,000 tested, under 10 active;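 also: 0% = full activity with enzyme and -100% = basal without enzyme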
Target sequence (P06280 whole entry, looked up): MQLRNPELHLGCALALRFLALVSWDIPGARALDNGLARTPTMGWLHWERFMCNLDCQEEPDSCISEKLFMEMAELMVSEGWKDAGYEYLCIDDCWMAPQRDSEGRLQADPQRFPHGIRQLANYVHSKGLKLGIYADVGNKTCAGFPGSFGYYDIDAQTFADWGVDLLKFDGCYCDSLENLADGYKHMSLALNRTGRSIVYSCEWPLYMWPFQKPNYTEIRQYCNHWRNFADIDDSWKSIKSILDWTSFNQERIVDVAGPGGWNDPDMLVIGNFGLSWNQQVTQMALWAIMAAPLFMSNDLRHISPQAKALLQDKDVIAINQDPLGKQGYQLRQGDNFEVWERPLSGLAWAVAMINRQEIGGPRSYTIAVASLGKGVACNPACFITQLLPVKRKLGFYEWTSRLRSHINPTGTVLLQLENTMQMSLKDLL
N370S GC – N370S glucocerebrosidase modulation, Gaucher chaperone candidate; 0.092% of 330,000 active; AID 2101; P04062; N370S GC spleen homogenate, 4MU-glucoside fluorescence; Potency, µM (doses to about 59.4 µM), inactives show at the top dose activity change, negative = inhibition, most hits filed as inhibitors;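 also: potency is read from the fitted curve at half-maximal effect; 0% = full enzyme activity and -100% = no enzyme basal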
aGal spleen mod – inhibits or activates alpha-galactosidase in human spleen homogenate; 0.008% of 240,000 active; human spleen homogenate, 4MU-alpha-Gal fluorescence, 40 min; Potency, µM (highest dose often 80 µM), without a hit: at the top dose activity change, negative = inhibition, hits mostly inhibitors; AID 2107;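 also: potency is read from the fitted curve at half-maximal effect; 0% = enzyme with vehicle and -100% = no enzyme basal signal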
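qHTS titration in buffer at pH 5.0. Alpha-galactosidase activity in spleen homogenate was measured via 4-methylumbelliferone release from 1 mM fluorogenic substrate after 40 min at 37C and a pH 10 stop. AC50 came from Hill fits of control-normalized data.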
GAA spleen mod – inhibits or activates alpha-glucosidase in human spleen homogenate; P10253; human spleen homogenate, 4-MU-alpha-glucoside fluorescence; Potency, µM (doses to about 79.9 µM), inactives show at the top dose activity change, negative = inhibition, usual class: inhibitors; 0.006% of 240,000 active;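 also: potency is read from the fitted curve at half-maximal effect; 0% = enzyme with vehicle and -100% = no enzyme basal signal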
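Compounds were titrated against alpha-glucosidase in spleen homogenate at pH 5.0, with 1 mM 4-methylumbelliferyl substrate for 40 min at 37 C. Reactions were quenched with pH 10 NaOH/glycine and fluorescence measured.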
Active calls of the source: *; ? = inconclusive; / = no result given; ! = not confirmed by another sample; [ ] = remark or other dose. Calls follow the shape of the dose curve; as a rule, active = well fitted curve in the direction sought with a large enough effect; inconclusive = small, poorly fitted or top-dose-only effect, or another doubt; inactive = no such curve, though single readings can be large; an effect the other way counts as inactive or inconclusive.

SMILES	GAA glycogen mod	GAA inhib	GLA inh pH 4.5	N370S GC	aGal spleen mod	GAA spleen mod
Cc1cccc(C)c1Nc1c(-c2ccc(N3CCOCC3)cc2)nc2ncccn12	20µM*!	6%	7	9%	12%	-21%
Oc1cc2c(cc1O)[C@@H]1c3ccc(O)c(O)c3OC[C@]1(O)C2	/	/	-5	-10%	-5%	1%
CC(=O)c1ccc(NC(=O)COc2ccccc2-c2nc(C)no2)cc1	7.1µM*	/	/	/	/	/
CCOc1cccc2oc(-c3ccccc3Cl)cc(=O)c12	/	/	-19	?	2%[119 µM]	-1%[119 µM]
COc1ccc(OC)c(/C=N/Nc2nncn2/N=C/c2cc(OC)ccc2OC)c1	-9%	1%	-13	3%	5%	-5%
Cc1cc(NC(=O)NC2(C(F)(F)F)Oc3ccc(Cl)cc3O2)no1 (stereo not drawn)	7.1µM*	-1%	-3	-6%	-4%	-2%
NC(CC(=O)Nc1ccc(Oc2cc(F)c(F)cc2Br)cc1)C(=O)O (stereo not drawn)	/	/	/	-9%	5%	-4%
C(=Nc1ccc(Nc2ccccc2)cc1)c1ccc2ccccc2c1	18µM*	-5%	-1	-6%	-9%	-3%
O=C(O)c1ccc(N/N=C/c2ccc(F)c(F)c2)cc1	?	12%	-18	4%	8%	-9%
Brc1ccc(C=Nc2ccc(Nc3ccccc3)cc2)s1	8.9µM*	2%	19	-4%	1%	-11%
CCOC(=O)C1CCN(S(=O)(=O)c2ccc3c(c2)NC(=O)C(C)S3)CC1 (stereo not drawn)	0%[76.3 µM]	/	/	-1%	/	/
CCC1CN(S(=O)(=O)c2ccc3c(c2)NC(=O)CC(=O)N3)c2cc(Cl)ccc2O1 (stereo not drawn)	-9%[76.3 µM]	/	/	1.6µM*	/	/
COc1cccc(CNc2ncc(Br)cc2Br)c1O	25µM*	-5%	-8	13%	7%	-1%
c1cc(CNc2ccc(N3CCOCC3)cc2)ccn1	16%	-3%	3	12%	-4%	0%
CC(=O)Oc1c(C)cc(O)c2ccccc12	14µM*	2%	-1	8%	4%	2%
COc1cc(/C=N/Nc2nncn2/N=C/c2ccc(O)c(OC)c2)ccc1O	10µM*	1%	-3	-7%	1%	-5%
CCCC(=O)NC(=S)Nc1ccccc1C(=O)OC	-4%	1%	4	7%[12.8 µM]	-6%	-9%
CN1c2cccc3cccc(c23)N(C)C1c1cccs1	?	1%	0	10%	4%	3%
O=C(NS(=O)(=O)c1ccc(F)cc1)O[C@@H]1C(=O)c2cc(Br)ccc2O[C@H]1c1ccc2c(c1)OCO2	/	/	-2	-4%	1%	-7%
O=C(COc1ccc2ccccc2c1)NNC(=O)Cc1ccccc1	9%	-1%	-2	-15%	-8%	-12%
C#CCOCCOCCOCCNc1nc(N2CCN(C(=O)CCCCCCCCCCNC(=O)[C@@H](CCSC)n3cc(CCO)nn3)CC2)nc(N2CCN(C(=O)CCCCCCCCCCNC(=O)[C@H](CCCN=C(N)N)n3cc(C[C@@H](C)CC)nn3)CC2)n1	/	/	/	7.9µM*	/	/
CCCCCCCCOc1c(OC)cc(/C=C/C(=O)N2CCN(c3ccc(C)c(C)c3)CC2)cc1OC	/	/	/	-2%	-17%	-7%
O=C(N/N=C/c1ccc(O)c(O)c1)c1ccc(CSc2cccc3cccnc23)cc1	14µM*	-8%	-2	-5%	-2%	-5%
CN1C=CC(=C2C=CN(C)C=C2)C=C1	/	/	/	-5%	-8%	1%
Cc1ccc2sc(NNC(=O)C3=COCCO3)nc2c1C	6.3µM*	-3%	-5	-11%	6%	10%
SMILES	GAA glycogen mod	GAA inhib	GLA inh pH 4.5	N370S GC	aGal spleen mod	GAA spleen mod
Brc1ccc(-c2nc3ncccn3c2Nc2ccc3c(c2)OCCO3)o1	22µM*	-9%	-1	5%	-14%	-9%
Cc1ccc(OCCC(=O)N2CCN(c3ccc(O)cc3)CC2)cc1	13µM*	/	-6	-2%	0%	-10%
CN1c2ccccc2C(C)(C)C12C=Nc1c(cc(N3CCOCC3)c3ccccc13)O2 (stereo not drawn)	-22%	5%	-15	?	9%	3%
CC(C)=CC[C@@H](O)C1=CC(=O)c2c(O)ccc(O)c2C1=O	/	/	/	-15%	-2%	-7%
CC(=O)c1ccc2c3c(ccc(O)c13)CC2	31µM*	4%	0	6%	-1%	1%
O=C(N/N=C/c1ccc(O)c(O)c1)c1cc(-c2ccccc2)nc2ccccc12	/	/	/	0%	/	/
Cc1ccc(NC(=O)c2[nH]cnc2C(=O)NN)cc1	20µM*	?	5	-3%	-2%	-5%
OC(COC(c1ccccc1)c1ccccc1)CN1CCc2ccccc2C1 (stereo not drawn)	-6%	-9%	-3	-23%	-3%	-1%
CC(C)C[C@H](NC(=O)[C@H](Cc1ccccc1)NC(=O)[C@@H]1CCCN1C(=O)[C@H](CC(=O)O)NC(=O)[C@@H]1CCC(=O)N1)C(=O)N[C@@H](CCCN=C(N)N)C(=O)N[C@@H](Cc1ccccc1)C(N)=O	/	/	/	-2%	4%	0%
CCC(C)NC(=O)CN(c1cc(C)cc(C)c1)S(=O)(=O)c1c(C)[nH]c(=O)[nH]c1=O (stereo not drawn)	7%	/	-10	10µM*	-6%	-2%
COc1ccc(-c2nc3ccc(C)cn3c2Nc2ccc3c(c2)OCO3)cc1	18µM*	/	/	/	/	/
